The chains are these.
B1: GBRAPL2_53_7356 (protein)
chain: MLELEIAHPDKEIMAKAVEEIFNLLKEENVEAEVTVTTENGEVIKLTGDIEEIKKKVVELAKKQPILVSIKLPDSAEEVVEKMEDIALELGATVSVSRLE
B2: GBRAPL2_53_7350 (protein)
chain: MYVIEIAHPDKETLAKAIEAIFDKLIEAGVEAKITVTLEDGTVIKLEGSLEEQKKKAVALAKETNVLVEIELPDSAKEVVEELEDIALKEGATVSVEKLE
B3: GBRAPL2_53_7353 (protein)
chain: MIEVDIAHPDPEVMARALEKIFDIIKEAGQKVTVTVTTEDGTVITLTGDIDTIRAETVALAKQQPILVRIELEEEDEEVAEKVVDAALEEGATVSVERVE
B4: GBRAPL2_43_7342 (protein)
chain: MTEIEKKAIEEAREALEEKLDLDGVKEYEEEVEIRKEGDRTIAIVKATSKETGKEYYAVAVYDKNGELLVVVVSSDLERALKAAEDLIELGERDTYVLLP
B5: GBRAPL2_53_7344 (protein)
chain: MIEVDIAHPDKEVMAKAVEAVFDILEEAGVEAEVEVTKEDGTVERLRGPLEEVREKAVKLAKETEVLVTIRLPDSAEEVVEKIEDEALKHGATVSVKRLE
B6: GBRAPL2_53_7345 (protein)
chain: MIVVDVAHPDKEVMAEAVEAIFDILEENGVEAKVTVTLEDGTVVELEGPLDEVRKKAVELAKKSEVLVEIELPDSAEETVEKLEDVALEKGATVSVERIP
B7: GBRAPL2_53_7347 (protein)
chain: MIEIDIAHPDKEVMAETLEEIFDVLKKAGVEAKVTVTTENGEVIVLEGDLDEIKEKVVELAKKTNILVTIELPEDAEEVVEEIIDIALEKGAAVSVDGLE
B8: GBRAPL2_175_7340 (protein)
chain: SAYEALLKEIIKLLLELSEKANDEVSDLLDAAAAVLETDGLAAAGRAAALVAEASKEAADNPQLQAALAKLAAALKALAAGAAPEEVEKLLKEAKAITKK
B9: GBRAPL2_53_7343 (protein)
chain: MIEVDIAHPDKEVMAAAVEAVFDILERAGVEARVTVTKEDGTVVELEGPLEEVRAQAVALAKATEVLVRIELPDEAEEVVEEIEDEALAKGATVSVERIP
B10: GBRAPL2_53_7355 (protein)
chain: MVEIDIGHPDKEVMVKALEEVFDLIEKAGAEVEVIVTKEDGTVIKLTGSVEEIREKVIALAREQPILVTILLKEKNEKLVEEMVDAALKAGATVSVEELP
B11: GBRAPL2_53_7349 (protein)
chain: MYEVEIAHPDKEVLAAAIEAIFDKIEEAGVEAEVEVTLEDGTVIKLEGPIEEQKEEAVALAKETDVLVTIKLPDEAEELVEELEDIALEKGATVSVEKLE
B12: GBRAPL2_53_7348 (protein)
chain: MYVVEIAHPDRDVLAAAIEAVFDLIEEAGVEAEVTVTLEDGTVIKLEGPISEVKERAVALAKETDVLVEIKLPDEAEEVVEELEDIALEKGATVSVEKLE
B13: GBRAPL2_53_7351 (protein)
chain: MYRVLIGHPDKEVMVKALEKVFEILEEAGVEAKVKVTKEDGTVIELEGPIKEIKEETLKLAKEQPILVEIELPDEAEEVVEKIVDAALEAGATVSVEKVE
B14: GBRAPL2_53_7346 (protein)
chain: MKKVDIAHPDKEKLAKTLEEIFKILEENGVKAKVTVTTEDGNVIVLEGDLEEIREKTVKLAKETEVLVEIELPDDAEETVEKIIDVALKNGATVSVDGLE
B15: GBRAPL2_175_7341 (protein)
chain: AAYEKLLKEIIELLDELAEKADDEVSDLLEAAAAVLETDGLAGAGRAAKLVAEAAKEAADNPKLQAALKEVAAALKAIADGAAPEEVEKLLKKAKAILKE
B16: GBRAPL2_53_7354 (protein)
chain: MIAIEIGHPNKEVMVEALKKVFEIIKKAGEKVEVEVTLEDGTVIKLEGSVEEIEEKVLELAKKQPILVTIYLPEKNEELVEEIEDAALEAGATVSVEELP

The test deals with GABARAPL2, P60520. The test can be described thus: median log2 fold change of GCK-ALFA target abundance (FLAG IP / Myc IP barcode read proportion) (log2 ratio); each designed protein is fused to an ALFA-tag nanobody in HEK293 cells to bring the named protein to FLAG-tagged glucokinase (GCK); Myc marks an untargeted standard; higher = target protein stabilised (more abundant). Particulars: target protein: 3xFLAG-MCP-GCK-ALFA reporter; HEK293 landing pad (RPLP). Summed up: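 The readout is target abundance, the per-binder median log2 ratio of FLAG to Myc barcode read proportions. It came from HEK293 landing-pad cells carrying a recombined ALFA-nanobody-fused binder library, induced with 2 μg mL^−1 doxycycline and transfected with a plasmid for a FLAG-tagged target and a Myc-tagged standard. After 48 h, lysates were immunoprecipitated with anti-FLAG and anti-Myc, and circular RNA barcodes were reverse transcribed, amplified and sequenced. Each barcode needed a proportion of at least 10^−7 in both replicates and each binder at least 3 barcodes per replicate, a pseudocount of 10^−6 was added, and the replicates were pooled.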
Sequence of GABARAPL2, P60520 (P60520 whole entry, the tested form may be a part): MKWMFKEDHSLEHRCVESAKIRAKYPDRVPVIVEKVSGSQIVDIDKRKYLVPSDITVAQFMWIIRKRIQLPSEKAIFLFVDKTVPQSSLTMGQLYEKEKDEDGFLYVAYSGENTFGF
Regarding B1, the “median log2 fold change” value is 0.229. As for B2, the “median log2 fold change” value turned out to be 0.177. In the case of B3, the “median log2 fold change” value worked out at 0.275. For the molecule B4, the “median log2 fold change” value was found to be 0.125. With B5 the figure was 0.23. Consider B6, for which the “median log2 fold change” value worked out at 0.0792. B7: the “median log2 fold change” value was -0.185.

Turning to B8, the “median log2 fold change” value worked out at 0.217. B9: the “median log2 fold change” value was 0.199. With B10 the figure was 0.379; with B11, 0.0915. Regarding B12, the “median log2 fold change” value amounted to 0.152. Turning to B13, the “median log2 fold change” value is 0.157.

Regarding B14, the “median log2 fold change” value turned out to be 0.2. As to B15, the “median log2 fold change” value came out at 0.142. For B16, the “median log2 fold change” value stood at 0.166.

The record behind these values is the supplement of paper PMC12632987.
